Source: PubChem BioAssay AID489039 (National Center for Advancing Translational Sciences (NCATS), 2010)
Where “and” joins values, the source holds several entries; their conditions need not be identical. Equal entries are not always repeated. Inconclusive results are not listed. Values without a mark were called inactive. Calls of active or inactive are those of the source. Calls come from the whole dose curve; as a rule, active = well fitted inhibition curve with a large enough effect; inconclusive = small, poorly fitted or top-dose-only effect, or effect the other way; inactive = no such curve, though single readings can be large or run the other way.

Each compound was assayed against Nuclear receptor ROR-alpha (Homo sapiens) (UniProt P35398) (assay: ROR alpha selectivity assay for inhibitors of ROR gamma transcriptional activity). Conditions: Drosophila S2 Gal4-RORalpha UAS-luciferase, 20 h; series mostly up to 92.2 µM; activity change, negative = inhibition: at the top concentration.
Description: NIH Molecular Libraries Probe Production Network [MLPCN] NIH Chemical Genomics Center [NCGC] MLPCN Grant: R03 DA026211-01 Assay Provider: Dan Littman, New York University Assay Overview: The retinoic acid-related orphan receptor (ROR) gamma is a transcription factor that has a central role in the differentiation of Th17 cells, a subset of T helper cells that secrete the inflammatory cytokines IL-17A, IL-17F, and IL-22. Th17 cells have been implicated in graft versus host disease, autoimmune disease and asthma. RORgamma is induced in naive T helper cells in the presence of TGF-beta combined with IL-6, IL-21, or IL-23, and thereafter directs the expression of the Th17 lineage cytokines. To identify nonselective inhibitors, a Drosophila Schneider cell line was stably transfected with two vectors: a gene expressing a fusion of the Gal4 DNA binding domain and the transactivation domain of the ROR alpha, under the control of the metallothionine promoter and a Photinus luciferase reporter regulated by the Gal4 binding site enhancer, UAS. […] Small molecule inhibitors that inhibit RORgamma and RORalpha, or components common to both, will be active in both assays and thus scored as nonselective.
Assay Protocol Summary: For screening, 600 cells in 4 uL/well were dispensed into white solid 1536-well plates (Grenier) using a solenoid-based dispenser. Following transfer of 23 nL compound or DMSO vehicle by a pin tool, the plates were incubated 1 hr at ambient temperature, and 1 uL/well copper sulfate (700 uM final concentration) was added. The plates were centrifuged 15 s at 1000 RPM and incubated 20 hr at ambient temperature. After addition of 1.5 uL Photinus luciferase detection reagent, the plates were incubated 10 min at ambient temperature and then read by an ViewLux (Perkin Elmer) to detect luminescence.

Row | Compound | activity change, negative = inhibition | Potency
1 | COc1cc(O)c(C(CC(=O)N2CCCC2)c2ccc3c(c2)OCO3)c(OC)c1 (stereo not given) | -18.2% | –
2 | CC1CCCN(C(=O)CC(c2ccc3c(c2)OCO3)c2ccc(O)cc2O)C1 (stereo not given) | 13.4% | –
3 | CCOC(=O)C1CCN(CC(=O)Nc2cc(C)nn2-c2nc3ccccc3s2)CC1 | – | 20.4 µM (active)
4 | CC(C)(C)c1ccc([S+](=O)([O-])Nc2ccccc2C(O)(C(F)(F)F)C(F)(F)F)cc1 | – | 18.2 µM (active)
5 | COc1ccc(-c2c[n+]3c(n2-c2ccc(C)cc2)CCCCC3)cc1 | – | 10.2 µM (active)
6 | Cc1cc(C)c2sc(NC(=O)c3ccc(N4C(=O)CCC4=O)cc3)nc2c1 | – | 0.407 µM (active)
7 | CCOC(=O)Cn1c(CN2CCc3ccccc3C2)nc2c1c(=O)n(C)c(=O)n2C | – | 16.2 µM (active)
8 | COc1cc(OC)c(C(CC(=O)N2CCCC(C)C2)c2ccc3c(c2)OCO3)c(OCc2ccccc2)c1 (stereo not given) | – | 20.4 µM (active)
9 | COc1cc(O)c(C(CC(=O)NCC2CCCCC2)c2ccc3c(c2)OCO3)c(OC)c1 (stereo not given) | -20.1% | –
10 | COc1cc(O)c(C(CC(=O)N2CCCC(C)C2)c2ccc3ccccc3c2)c(OC)c1 (stereo not given) | -28% | –
11 | COc1cc(O)c(C(CC(=O)N2CCCC(C)C2)c2ccccc2)c(OC)c1 (stereo not given) | 17.8% | –
12 | CC(C)(C)c1ccc(S(=O)(=O)Nc2ccc(C(O)(C(F)(F)F)C(F)(F)F)cc2)cc1 | – | 18.2 µM (active)
13 | COc1cc(O)c(C(CC(=O)N2CCCCC2)c2ccc3c(c2)OCO3)c(OC)c1 (stereo not given) | 5.12% | –
14 | COC(=O)c1ccc(OCC(=O)c2ccc(O)cc2O)cc1 | – | 0.0575 µM (active)
15 | COc1ccccc1C(CC(=O)N1C[C@H](C)C[C@H](C)C1)c1ccccc1 (stereo not given in full) | – | 51.2 µM (active)
16 | Cc1cccc(C(CC(=O)NCc2ccco2)c2ccccc2)c1O (stereo not given) | 91.2% | –
17 | COc1cc(O)c(C(CC(=O)N2CCCC(CN3CCCCC3)C2)c2ccc3c(c2)OCO3)c(OC)c1 (stereo not given) | -29.6% | –
18 | COc1ccc(C(CC(=O)N2CCCC(C)C2)c2ccccc2)cc1 (stereo not given) | -15.6% | –
19 | COc1cc(O)c(C(CC(=O)N2CCCCC2C)c2ccc3c(c2)OCO3)c(OC)c1 (stereo not given) | 4.78% | –
20 | O=C(CCCN1C(=O)/C(=C/c2ccccc2Cl)SC1=S)Nc1cccnc1 | – | 1.82 µM (active)

Row | Compound | activity change, negative = inhibition | Potency
21 | CCOc1cccc(-c2cc(-c3n[nH]c(=S)n3CC)c3ccccc3n2)c1 | – | 7.24 µM (active) and 18.2 µM (active)
22 | COC(=O)Cn1c(CN2CCc3ccccc3C2)nc2c1c(=O)n(C)c(=O)n2C | – | 18.2 µM (active)
23 | CC1CCCN(C(=O)CC(c2ccc3c(c2)OCO3)c2cc(C(C)C)ccc2O)C1 (stereo not given) | 17.7% | –
24 | CC1CCCN(C(=O)CC(c2ccccc2)c2ccc(O)cc2)C1 (stereo not given) | -19.1% | –
25 | COCC1CCCN(C(=O)CC(c2ccc3c(c2)OCO3)c2c(O)cc(OC)cc2OC)C1 (stereo not given) | -3.63% | –
26 | CCn1cc(C(=O)O)c(=O)c2cnc(N3CCN(C(=S)NC(=O)c4ccccc4)CC3)nc21 | – | 22.9 µM (active)
27 | O=C(/C=C/c1ccc(S(=O)(=O)N2CCOCC2)cc1)NC(=S)Nc1ccc(N2CCOCC2)cc1 | – | 14.4 µM (active)
28 | O=C(CCCOc1ccccc1)Nc1nc2ccccc2[nH]1 | – | 14.4 µM (active)
29 | COc1cc(O)c(C(CC(=O)N2CCCC(COc3ccc(F)cc3)C2)c2ccc3c(c2)OCO3)c(OC)c1 (stereo not given) | 16.6% | –
30 | CC1CCCN(C(=O)CC(c2ccccc2)c2ccccc2O)C1 (stereo not given) | 20.8% | –
31 | COc1cc(O)c(C(CC(=O)Nc2cccc3ccccc23)c2ccc3c(c2)OCO3)c(OC)c1 (stereo not given) | -14.7% | –
32 | COc1cc(O)c(C(CC(=O)N2CCC(C)CC2)c2ccc3c(c2)OCO3)c(OC)c1 (stereo not given) | 39.5% | –
33 | CC(C)(C)c1ccc(-c2noc(CCC(=O)Nc3cccnc3)n2)cc1 | – | 0.0457 µM (active)
34 | CCNC(=O)CCc1nc(-c2ccc(C(C)(C)C)cc2)no1 | – | 0.162 µM (active)
35 | Cc1ccc(C)c(/C=N/n2cc(-c3ccccc3)[nH]c2=S)c1 | – | 0.911 µM (active)
36 | COc1cc(O)c(C(CC(=O)N2CCCC(C)C2)c2ccc(C(C)C)cc2)c(OC)c1 (stereo not given) | – | 36.3 µM (active)
37 | COCC1CCCCN1C(=O)c1cc(COc2ccc3ncccc3c2)on1 (stereo not given) | – | 14.4 µM (active)
38 | COc1cc(O)c(C(CC(=O)N2CCCC(C#N)C2)c2ccc3c(c2)OCO3)c(OC)c1 (stereo not given) | 18.3% | –
39 | COc1cc(O)c(C(CC(=O)N2CCCC(C)C2)c2ccc(-c3ccccc3)cc2)c(OC)c1 (stereo not given) | -20.9% | –
40 | COc1cc(O)c(C(CC(=O)N2CCCC(C)C2)c2ccccc2OC)c(OC)c1 (stereo not given) | 24.7% | –
